What all share (assay): DAPPL (digital affinity profiling via proximity ligation, sequencing); 10 mM Tris-HCl pH 7.5, 50 mM NaCl, 1 mM DTT, 4% glycerol, room temperature, 30 min; GST-TFs on glutathione beads, 16-mer random dsDNA library, 0.1% formaldehyde crosslink after washing; high values mean tight binding
For one assay, the target named is T1, FEV (Homo sapiens, UniProt Q99581 1-238).
T1 sequence: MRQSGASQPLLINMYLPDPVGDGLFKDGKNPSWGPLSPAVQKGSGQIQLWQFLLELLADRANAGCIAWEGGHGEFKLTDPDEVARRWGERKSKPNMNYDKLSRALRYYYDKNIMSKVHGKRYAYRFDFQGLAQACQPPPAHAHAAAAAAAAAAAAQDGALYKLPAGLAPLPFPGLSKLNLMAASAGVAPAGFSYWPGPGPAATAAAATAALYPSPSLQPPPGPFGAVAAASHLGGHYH
The conditions noted are these: protein: recombinant; tags: N-terminal GST; dsDNA, one strand shown. The procedure, abridged: (§1)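 Yeast served to express human transcription factors as GST fusions, which were then captured on glutathione beads and labelled with DNA barcodes. Pooled with a tag-only sample, they were incubated with 200 nmole of a 16-mer random double-stranded DNA library for 30 min at room temperature in Tris/NaCl/DTT/glycerol buffer, washed, crosslinked with 0.1% formaldehyde, ligated by proximity, amplified by PCR and sequenced. Dividing each hexamer's read frequency for a factor by its frequency for the tag-only sample gives the binding signal.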

Another assay deals with ETV5 (Homo sapiens, UniProt P41161 1-510). The conditions noted are these: protein: recombinant; tags: N-terminal GST; dsDNA, one strand shown. The procedure, abridged: as §1
ETV5, sequence (P41161 whole entry): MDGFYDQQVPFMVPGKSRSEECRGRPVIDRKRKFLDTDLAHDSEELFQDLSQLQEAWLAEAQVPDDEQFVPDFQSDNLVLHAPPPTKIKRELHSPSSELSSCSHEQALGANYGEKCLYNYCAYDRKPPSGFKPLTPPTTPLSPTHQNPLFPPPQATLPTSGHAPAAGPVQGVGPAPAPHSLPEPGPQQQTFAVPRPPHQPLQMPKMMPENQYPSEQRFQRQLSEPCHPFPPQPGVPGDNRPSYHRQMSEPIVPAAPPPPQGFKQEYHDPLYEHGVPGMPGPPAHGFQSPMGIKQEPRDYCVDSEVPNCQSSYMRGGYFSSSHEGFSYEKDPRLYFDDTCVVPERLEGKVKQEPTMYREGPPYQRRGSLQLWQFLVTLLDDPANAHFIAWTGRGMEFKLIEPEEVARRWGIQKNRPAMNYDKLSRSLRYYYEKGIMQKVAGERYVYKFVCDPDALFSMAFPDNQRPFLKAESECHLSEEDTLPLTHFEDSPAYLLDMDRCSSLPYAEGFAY
Another assay deals with HSF1 (Homo sapiens, UniProt Q00613 1-529). Particulars: protein: recombinant; tags: N-terminal GST; chain copies: 3; dsDNA, one strand shown. The procedure, abridged: as §1
HSF1, sequence (Q00613 whole entry): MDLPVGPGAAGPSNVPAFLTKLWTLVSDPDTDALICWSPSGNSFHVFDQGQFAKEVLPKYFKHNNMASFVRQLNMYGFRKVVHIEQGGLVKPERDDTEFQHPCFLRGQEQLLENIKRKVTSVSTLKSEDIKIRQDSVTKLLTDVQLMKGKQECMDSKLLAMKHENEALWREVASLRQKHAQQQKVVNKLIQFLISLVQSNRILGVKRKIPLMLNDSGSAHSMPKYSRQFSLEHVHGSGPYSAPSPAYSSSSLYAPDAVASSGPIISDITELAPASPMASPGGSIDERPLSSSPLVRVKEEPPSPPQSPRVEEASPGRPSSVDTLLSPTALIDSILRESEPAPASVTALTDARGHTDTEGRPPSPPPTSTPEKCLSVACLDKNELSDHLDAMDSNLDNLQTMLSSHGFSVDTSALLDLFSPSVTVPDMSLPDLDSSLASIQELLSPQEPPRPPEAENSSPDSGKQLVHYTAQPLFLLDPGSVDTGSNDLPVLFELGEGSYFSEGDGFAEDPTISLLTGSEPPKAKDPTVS
A further assay addresses T2, SPIC (Homo sapiens, UniProt Q8N5J4 1-248).
T2 sequence: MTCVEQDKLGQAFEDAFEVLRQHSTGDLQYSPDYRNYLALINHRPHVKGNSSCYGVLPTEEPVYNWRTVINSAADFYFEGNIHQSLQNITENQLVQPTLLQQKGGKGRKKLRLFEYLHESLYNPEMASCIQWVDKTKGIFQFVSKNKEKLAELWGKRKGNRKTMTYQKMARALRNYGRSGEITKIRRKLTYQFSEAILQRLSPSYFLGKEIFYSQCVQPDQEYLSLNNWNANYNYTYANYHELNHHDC
The conditions noted are these: protein: recombinant; tags: N-terminal GST; dsDNA, one strand shown. The procedure, abridged:
as §1

For a further assay, the target named is ELF4 (Homo sapiens, UniProt Q99607 1-663). Particulars: protein: recombinant; tags: N-terminal GST; dsDNA, one strand shown. Summed up:
as §1

For the next assay, the target named is T3, ELK4 (Homo sapiens, UniProt P28324-2 1-405).
T3 sequence: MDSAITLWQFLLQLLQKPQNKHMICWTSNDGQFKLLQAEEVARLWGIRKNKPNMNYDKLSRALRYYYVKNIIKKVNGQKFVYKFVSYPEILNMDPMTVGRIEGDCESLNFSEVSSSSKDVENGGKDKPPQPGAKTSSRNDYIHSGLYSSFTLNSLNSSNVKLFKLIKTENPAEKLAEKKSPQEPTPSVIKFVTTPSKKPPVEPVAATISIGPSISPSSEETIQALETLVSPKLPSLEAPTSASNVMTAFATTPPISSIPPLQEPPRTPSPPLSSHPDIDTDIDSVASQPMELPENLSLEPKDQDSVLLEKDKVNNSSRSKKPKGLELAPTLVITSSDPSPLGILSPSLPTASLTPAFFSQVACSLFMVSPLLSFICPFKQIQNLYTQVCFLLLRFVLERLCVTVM
The conditions noted are these: protein: recombinant; tags: N-terminal GST; dsDNA, one strand shown. The procedure, abridged:
as §1

In the next assay the target is T4, ETV2 (Homo sapiens, UniProt O00321 1-342).
T4 sequence: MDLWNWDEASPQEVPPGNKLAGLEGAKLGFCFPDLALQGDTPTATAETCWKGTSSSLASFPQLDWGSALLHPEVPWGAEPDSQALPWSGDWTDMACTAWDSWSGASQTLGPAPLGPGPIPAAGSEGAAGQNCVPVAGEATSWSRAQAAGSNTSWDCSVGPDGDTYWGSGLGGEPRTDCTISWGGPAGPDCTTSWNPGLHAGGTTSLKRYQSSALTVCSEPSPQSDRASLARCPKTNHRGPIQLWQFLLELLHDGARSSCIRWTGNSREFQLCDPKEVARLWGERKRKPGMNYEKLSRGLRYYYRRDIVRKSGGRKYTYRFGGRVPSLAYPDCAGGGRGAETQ
The conditions noted are these: protein: recombinant; tags: N-terminal GST; dsDNA, one strand shown. The procedure, abridged:
as §1

For another assay, the target named is T5, ELF3 (Homo sapiens, UniProt P78545 1-371).
T5 sequence: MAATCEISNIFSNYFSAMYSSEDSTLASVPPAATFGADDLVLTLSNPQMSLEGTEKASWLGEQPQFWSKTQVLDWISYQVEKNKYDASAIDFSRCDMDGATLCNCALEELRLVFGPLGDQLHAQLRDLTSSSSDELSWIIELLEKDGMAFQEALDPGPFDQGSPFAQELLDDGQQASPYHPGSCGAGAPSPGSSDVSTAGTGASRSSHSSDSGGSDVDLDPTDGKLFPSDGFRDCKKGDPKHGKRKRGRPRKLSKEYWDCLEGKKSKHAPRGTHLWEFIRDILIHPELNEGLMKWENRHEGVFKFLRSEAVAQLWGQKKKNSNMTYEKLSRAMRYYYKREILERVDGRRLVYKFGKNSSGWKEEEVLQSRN
Particulars: protein: recombinant; tags: N-terminal GST; dsDNA, one strand shown. The procedure, abridged: as §1

The next assay addresses CRX (Homo sapiens, UniProt O43186 1-299). Particulars: protein: recombinant; tags: N-terminal GST; dsDNA, one strand shown. The procedure, abridged: as §1
The next assay deals with ETV1 (Homo sapiens, UniProt P50549 1-477). Particulars: protein: recombinant; tags: N-terminal GST; dsDNA, one strand shown. The procedure, abridged:
as §1

The target of the next assay is T6, ERF (Homo sapiens, UniProt P50548 1-548).
T6 sequence: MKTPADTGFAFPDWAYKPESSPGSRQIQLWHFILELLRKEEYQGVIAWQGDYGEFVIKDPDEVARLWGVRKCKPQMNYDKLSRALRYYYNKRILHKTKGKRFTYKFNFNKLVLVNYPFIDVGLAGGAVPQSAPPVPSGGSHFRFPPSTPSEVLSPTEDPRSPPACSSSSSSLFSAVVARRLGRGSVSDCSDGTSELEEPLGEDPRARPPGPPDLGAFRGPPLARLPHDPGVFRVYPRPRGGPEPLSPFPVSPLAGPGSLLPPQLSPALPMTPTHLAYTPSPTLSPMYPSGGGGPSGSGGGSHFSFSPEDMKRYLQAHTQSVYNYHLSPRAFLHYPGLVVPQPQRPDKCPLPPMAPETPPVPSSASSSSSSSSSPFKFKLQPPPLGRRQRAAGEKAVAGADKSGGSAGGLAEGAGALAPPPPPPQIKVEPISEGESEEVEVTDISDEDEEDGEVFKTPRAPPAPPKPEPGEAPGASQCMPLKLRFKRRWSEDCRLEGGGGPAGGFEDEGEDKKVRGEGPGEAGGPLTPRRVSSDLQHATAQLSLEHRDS
Particulars: protein: recombinant; tags: N-terminal GST; dsDNA, one strand shown. Summed up:
as §1

The target of a further assay is T7, ETV3L (Homo sapiens, UniProt Q6ZN32 1-361).
T7 sequence: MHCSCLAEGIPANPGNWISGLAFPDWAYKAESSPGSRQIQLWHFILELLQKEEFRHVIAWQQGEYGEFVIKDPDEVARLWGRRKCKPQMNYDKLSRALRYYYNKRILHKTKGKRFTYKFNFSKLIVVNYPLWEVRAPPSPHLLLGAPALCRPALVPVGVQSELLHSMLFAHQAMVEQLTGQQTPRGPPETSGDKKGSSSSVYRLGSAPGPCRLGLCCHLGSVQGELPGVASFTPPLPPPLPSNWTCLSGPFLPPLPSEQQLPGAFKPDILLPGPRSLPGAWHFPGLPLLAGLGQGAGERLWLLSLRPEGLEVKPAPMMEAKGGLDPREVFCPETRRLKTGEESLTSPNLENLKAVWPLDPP
Particulars: protein: recombinant; tags: N-terminal GST; dsDNA, one strand shown. The procedure, abridged: as §1

The next assay concerns the target T8, ETS2 (Homo sapiens, UniProt P15036 1-469).
T8 sequence: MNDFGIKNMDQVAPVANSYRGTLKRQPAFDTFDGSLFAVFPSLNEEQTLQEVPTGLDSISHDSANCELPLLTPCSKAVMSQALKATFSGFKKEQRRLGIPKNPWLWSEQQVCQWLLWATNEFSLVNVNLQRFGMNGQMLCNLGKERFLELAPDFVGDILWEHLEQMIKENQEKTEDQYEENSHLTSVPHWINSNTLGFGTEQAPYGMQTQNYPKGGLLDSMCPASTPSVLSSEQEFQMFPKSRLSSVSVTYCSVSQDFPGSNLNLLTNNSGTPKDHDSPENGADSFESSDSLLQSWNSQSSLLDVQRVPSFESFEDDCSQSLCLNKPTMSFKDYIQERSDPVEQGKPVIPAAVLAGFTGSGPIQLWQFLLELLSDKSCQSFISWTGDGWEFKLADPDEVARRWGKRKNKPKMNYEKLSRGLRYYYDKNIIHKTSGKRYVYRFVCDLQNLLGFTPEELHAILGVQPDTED
Particulars: protein: recombinant; tags: N-terminal GST; dsDNA, one strand shown. The procedure, abridged:
as §1

For the next assay, the target named is T9, SPDEF (Homo sapiens, UniProt O95238 1-335).
T9 sequence: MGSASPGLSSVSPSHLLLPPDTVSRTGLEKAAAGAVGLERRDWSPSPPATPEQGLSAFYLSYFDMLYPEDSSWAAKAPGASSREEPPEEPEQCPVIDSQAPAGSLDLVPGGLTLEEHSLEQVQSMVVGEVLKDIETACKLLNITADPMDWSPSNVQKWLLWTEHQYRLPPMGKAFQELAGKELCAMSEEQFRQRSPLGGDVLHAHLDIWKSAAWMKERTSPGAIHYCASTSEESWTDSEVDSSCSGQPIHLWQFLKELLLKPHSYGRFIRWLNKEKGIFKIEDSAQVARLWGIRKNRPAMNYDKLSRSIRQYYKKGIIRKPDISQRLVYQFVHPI
Particulars: protein: recombinant; tags: N-terminal GST; dsDNA, one strand shown. The procedure, abridged: as §1

A further assay has as its target T10, ETV7 (Homo sapiens, UniProt Q9Y603 1-341).
T10 sequence: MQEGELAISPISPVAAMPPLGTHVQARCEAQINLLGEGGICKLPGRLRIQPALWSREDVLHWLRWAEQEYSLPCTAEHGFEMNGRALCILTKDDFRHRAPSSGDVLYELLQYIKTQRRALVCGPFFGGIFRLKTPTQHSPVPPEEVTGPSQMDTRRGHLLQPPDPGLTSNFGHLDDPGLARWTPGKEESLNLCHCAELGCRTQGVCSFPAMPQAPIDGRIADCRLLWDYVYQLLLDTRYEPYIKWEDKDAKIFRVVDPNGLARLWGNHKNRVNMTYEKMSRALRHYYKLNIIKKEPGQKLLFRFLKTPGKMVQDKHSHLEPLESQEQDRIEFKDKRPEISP
Particulars: protein: recombinant; tags: N-terminal GST; dsDNA, one strand shown. The procedure, abridged:
as §1

A further assay deals with T11, ELF5 (Homo sapiens, UniProt Q9UKW6-2 1-255).
T11 sequence: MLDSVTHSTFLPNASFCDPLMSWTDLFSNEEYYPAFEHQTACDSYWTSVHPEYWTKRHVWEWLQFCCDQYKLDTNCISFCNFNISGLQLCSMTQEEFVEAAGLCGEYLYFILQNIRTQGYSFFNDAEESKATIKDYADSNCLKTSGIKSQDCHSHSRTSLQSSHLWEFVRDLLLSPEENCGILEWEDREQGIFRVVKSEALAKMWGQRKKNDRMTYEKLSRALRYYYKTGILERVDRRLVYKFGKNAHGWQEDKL
The conditions noted are these: protein: recombinant; tags: N-terminal GST; dsDNA, one strand shown. Summed up: as §1

The target in a further assay is T12, ETV3 (Homo sapiens, UniProt P41162-2 1-143).
T12 sequence: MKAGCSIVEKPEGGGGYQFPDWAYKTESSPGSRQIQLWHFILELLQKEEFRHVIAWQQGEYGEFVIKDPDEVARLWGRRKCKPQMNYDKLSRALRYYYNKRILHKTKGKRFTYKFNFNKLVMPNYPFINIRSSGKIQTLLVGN
The conditions noted are these: protein: recombinant; tags: N-terminal GST; dsDNA, one strand shown. Summed up:
as §1

The target of the next assay is ETV6 (Homo sapiens, UniProt P41212 1-452). Particulars: protein: recombinant; tags: N-terminal GST; dsDNA, one strand shown. Summed up: as §1
ETV6, sequence (P41212 whole entry): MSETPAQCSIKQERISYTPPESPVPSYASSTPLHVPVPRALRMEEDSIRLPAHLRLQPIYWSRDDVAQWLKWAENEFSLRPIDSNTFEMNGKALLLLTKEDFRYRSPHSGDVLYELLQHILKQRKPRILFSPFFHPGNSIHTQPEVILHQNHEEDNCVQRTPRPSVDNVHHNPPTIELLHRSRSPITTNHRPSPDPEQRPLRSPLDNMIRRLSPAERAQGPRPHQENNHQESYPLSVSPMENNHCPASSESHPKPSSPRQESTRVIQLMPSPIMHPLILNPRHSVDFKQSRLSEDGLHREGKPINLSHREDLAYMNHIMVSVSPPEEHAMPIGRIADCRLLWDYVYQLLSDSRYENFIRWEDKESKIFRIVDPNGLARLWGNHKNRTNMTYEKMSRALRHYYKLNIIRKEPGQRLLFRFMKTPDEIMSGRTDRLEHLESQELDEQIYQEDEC

CRX, sequence (O43186 whole entry): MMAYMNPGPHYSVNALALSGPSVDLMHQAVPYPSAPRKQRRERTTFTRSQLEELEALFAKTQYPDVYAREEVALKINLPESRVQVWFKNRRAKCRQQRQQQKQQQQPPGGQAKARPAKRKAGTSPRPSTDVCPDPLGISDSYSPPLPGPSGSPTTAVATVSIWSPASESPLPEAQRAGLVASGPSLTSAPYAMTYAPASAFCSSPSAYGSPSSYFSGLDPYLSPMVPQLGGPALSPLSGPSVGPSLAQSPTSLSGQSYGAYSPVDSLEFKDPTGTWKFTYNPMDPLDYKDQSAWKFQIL
ETV1, sequence (P50549 whole entry): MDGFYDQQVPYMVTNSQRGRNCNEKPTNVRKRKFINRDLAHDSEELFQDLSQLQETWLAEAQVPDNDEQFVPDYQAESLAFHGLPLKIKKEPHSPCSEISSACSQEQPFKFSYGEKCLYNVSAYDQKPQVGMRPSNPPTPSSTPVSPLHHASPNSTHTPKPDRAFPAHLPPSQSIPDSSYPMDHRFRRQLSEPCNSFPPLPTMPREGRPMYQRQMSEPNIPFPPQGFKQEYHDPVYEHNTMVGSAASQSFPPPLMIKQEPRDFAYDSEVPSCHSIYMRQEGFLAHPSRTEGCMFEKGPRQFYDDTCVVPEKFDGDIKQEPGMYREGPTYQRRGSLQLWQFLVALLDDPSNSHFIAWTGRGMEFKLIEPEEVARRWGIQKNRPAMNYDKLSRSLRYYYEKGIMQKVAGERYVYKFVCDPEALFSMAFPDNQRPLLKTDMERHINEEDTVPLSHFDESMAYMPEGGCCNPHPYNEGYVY
ELF4, sequence (Q99607 whole entry): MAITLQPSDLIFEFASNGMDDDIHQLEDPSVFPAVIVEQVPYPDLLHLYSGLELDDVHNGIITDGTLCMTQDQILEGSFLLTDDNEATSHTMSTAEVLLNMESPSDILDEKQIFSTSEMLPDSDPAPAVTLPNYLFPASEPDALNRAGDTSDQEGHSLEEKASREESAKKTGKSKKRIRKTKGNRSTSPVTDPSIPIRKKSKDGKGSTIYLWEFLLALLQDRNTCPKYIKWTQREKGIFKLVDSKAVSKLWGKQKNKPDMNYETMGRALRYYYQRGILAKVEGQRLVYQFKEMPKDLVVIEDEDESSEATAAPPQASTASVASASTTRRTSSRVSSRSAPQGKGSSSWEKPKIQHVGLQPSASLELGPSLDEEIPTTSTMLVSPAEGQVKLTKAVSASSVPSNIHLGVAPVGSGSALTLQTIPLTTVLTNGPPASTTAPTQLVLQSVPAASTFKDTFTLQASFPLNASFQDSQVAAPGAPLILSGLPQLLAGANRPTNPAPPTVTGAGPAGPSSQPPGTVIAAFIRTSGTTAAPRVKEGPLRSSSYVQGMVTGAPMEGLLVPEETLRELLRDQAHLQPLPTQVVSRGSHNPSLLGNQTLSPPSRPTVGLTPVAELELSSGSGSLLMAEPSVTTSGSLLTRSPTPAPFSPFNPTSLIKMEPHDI

Take CTGCTA: the binding signal was 1.47 fold enrichment (6-mer frequency, TF over GST control) with FEV; 1.56 fold enrichment (6-mer frequency, TF over GST control) with ETV5; 1.37 fold enrichment (6-mer frequency, TF over GST control) with HSF1; 1.5 fold enrichment (6-mer frequency, TF over GST control) in the assay with SPIC; 1.42 fold enrichment (6-mer frequency, TF over GST control) with ELF4; 1.68 fold enrichment (6-mer frequency, TF over GST control) with ELK4. The binding signal was 1.49 fold enrichment (6-mer frequency, TF over GST control) with ETV2; 1.67 fold enrichment (6-mer frequency, TF over GST control) with ELF3; 1.36 fold enrichment (6-mer frequency, TF over GST control) with CRX; 1.64 fold enrichment (6-mer frequency, TF over GST control) in the assay with ETV1; 1.49 fold enrichment (6-mer frequency, TF over GST control) with ERF; 1.38 fold enrichment (6-mer frequency, TF over GST control) in the assay with ETV3L. Moreover, the binding signal with ETS2 was 1.49 fold enrichment (6-mer frequency, TF over GST control); with SPDEF, 1.4 fold enrichment (6-mer frequency, TF over GST control); in the assay with ETV7 it was 1.5 fold enrichment (6-mer frequency, TF over GST control); with ELF5, 1.43 fold enrichment (6-mer frequency, TF over GST control); with ETV3, 1.39 fold enrichment (6-mer frequency, TF over GST control); in the assay with ETV6 it was 1.39 fold enrichment (6-mer frequency, TF over GST control).
